From article PMC7862700, “An all-to-all approach to the identification of sequence-specific readers for epigenetic DNA modifications on cytosine”

Tests used:
Experiment in all cases: DAPPL (digital affinity profiling via proximity ligation, sequencing); 10 mM Tris-HCl pH 7.5, 50 mM NaCl, 1 mM DTT, 4% glycerol, room temperature, 30 min; GST-TFs on glutathione beads, 16-mer random dsDNA library, 0.1% formaldehyde crosslink after washing; high values mean tight binding
[1] = molecular target: T1, FLI1 (Homo sapiens, UniProt Q01543 1-452); settings: protein: recombinant; tags: N-terminal GST; dsDNA, one strand shown
T1 sequence: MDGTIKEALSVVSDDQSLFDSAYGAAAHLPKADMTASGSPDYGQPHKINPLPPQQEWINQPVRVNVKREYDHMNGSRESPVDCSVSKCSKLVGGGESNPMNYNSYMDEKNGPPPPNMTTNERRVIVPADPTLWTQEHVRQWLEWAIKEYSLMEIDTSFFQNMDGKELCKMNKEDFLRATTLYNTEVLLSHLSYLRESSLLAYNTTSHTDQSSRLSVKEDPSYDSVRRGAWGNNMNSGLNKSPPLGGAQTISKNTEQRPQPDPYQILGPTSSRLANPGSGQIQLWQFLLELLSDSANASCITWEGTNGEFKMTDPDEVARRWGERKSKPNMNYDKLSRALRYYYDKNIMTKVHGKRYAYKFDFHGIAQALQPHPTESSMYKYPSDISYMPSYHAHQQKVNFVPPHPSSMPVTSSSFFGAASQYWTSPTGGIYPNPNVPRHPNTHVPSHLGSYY
Method in brief: (§1)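 In yeast, human transcription factors were expressed with a GST fusion, then pulled down on glutathione beads and given DNA barcodes. Pooled with a tag-only sample, they were exposed to 200 nmole of a 16-mer random double-stranded DNA library (Tris/NaCl/DTT/glycerol buffer, room temperature, 30 min), washed, crosslinked with 0.1% formaldehyde, proximity-ligated using BsaI/T4 ligase for 1 h at 37 °C, PCR-amplified and read on an Illumina NextSeq500. Each hexamer's frequency of reads for a factor, divided by the matching frequency for the tag-only sample, gives the binding signal.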

[2] = molecular target: T2, ELK1 (Homo sapiens, UniProt P19419 1-428); settings: protein: recombinant; tags: N-terminal GST; dsDNA, one strand shown
T2 sequence: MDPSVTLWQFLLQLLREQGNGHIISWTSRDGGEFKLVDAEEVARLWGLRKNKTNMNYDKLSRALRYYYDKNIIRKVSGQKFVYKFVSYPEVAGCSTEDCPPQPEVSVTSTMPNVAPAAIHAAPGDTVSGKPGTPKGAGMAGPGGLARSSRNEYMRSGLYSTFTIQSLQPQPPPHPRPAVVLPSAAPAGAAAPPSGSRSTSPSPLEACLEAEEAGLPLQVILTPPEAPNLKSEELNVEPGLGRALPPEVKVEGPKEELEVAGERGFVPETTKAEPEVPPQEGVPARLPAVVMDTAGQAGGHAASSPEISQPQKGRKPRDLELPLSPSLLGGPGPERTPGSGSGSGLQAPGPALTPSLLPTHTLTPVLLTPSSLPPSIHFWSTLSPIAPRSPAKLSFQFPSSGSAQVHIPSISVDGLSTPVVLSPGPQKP
Method in brief: as §1

[3] = molecular target: T3, GABPA (Homo sapiens, UniProt Q06546 1-454); settings: protein: recombinant; tags: N-terminal GST; dsDNA, one strand shown
T3 sequence: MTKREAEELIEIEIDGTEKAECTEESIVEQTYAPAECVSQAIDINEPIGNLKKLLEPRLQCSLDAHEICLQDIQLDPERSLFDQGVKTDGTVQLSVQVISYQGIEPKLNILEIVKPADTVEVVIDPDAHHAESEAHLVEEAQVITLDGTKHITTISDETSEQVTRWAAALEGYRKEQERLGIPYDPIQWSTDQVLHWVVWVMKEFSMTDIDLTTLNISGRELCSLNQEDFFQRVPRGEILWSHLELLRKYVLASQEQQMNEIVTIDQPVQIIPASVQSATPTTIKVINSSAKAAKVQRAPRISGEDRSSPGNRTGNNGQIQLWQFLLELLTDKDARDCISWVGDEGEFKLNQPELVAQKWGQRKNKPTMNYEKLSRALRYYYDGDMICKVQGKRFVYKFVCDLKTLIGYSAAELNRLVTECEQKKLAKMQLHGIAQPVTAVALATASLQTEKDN
Method in brief: as §1

[4] = molecular target: T4, ERG (Homo sapiens, UniProt P11308 1-479); settings: protein: recombinant; tags: N-terminal GST; dsDNA, one strand shown
T4 sequence: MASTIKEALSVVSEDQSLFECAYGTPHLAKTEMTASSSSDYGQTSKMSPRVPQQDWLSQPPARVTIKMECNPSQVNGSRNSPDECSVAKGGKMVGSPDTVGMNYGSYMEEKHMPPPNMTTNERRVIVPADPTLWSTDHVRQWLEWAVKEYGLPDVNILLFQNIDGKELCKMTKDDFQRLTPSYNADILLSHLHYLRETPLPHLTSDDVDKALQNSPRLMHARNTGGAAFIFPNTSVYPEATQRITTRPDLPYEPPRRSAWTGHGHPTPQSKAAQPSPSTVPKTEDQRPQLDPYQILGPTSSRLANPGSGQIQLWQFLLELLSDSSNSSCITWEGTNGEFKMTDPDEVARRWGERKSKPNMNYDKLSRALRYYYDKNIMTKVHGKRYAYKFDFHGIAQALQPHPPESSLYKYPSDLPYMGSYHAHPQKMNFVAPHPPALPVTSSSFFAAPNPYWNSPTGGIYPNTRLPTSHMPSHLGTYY
Method in brief: as §1

[5] = molecular target: ELF1 (Homo sapiens, UniProt P32519 1-619); settings: protein: recombinant; tags: N-terminal GST; dsDNA, one strand shown
Method in brief: as §1

[6] = molecular target: T5, EHF (Homo sapiens, UniProt Q9NZC4 1-300); settings: protein: recombinant; tags: N-terminal GST; dsDNA, one strand shown
T5 sequence: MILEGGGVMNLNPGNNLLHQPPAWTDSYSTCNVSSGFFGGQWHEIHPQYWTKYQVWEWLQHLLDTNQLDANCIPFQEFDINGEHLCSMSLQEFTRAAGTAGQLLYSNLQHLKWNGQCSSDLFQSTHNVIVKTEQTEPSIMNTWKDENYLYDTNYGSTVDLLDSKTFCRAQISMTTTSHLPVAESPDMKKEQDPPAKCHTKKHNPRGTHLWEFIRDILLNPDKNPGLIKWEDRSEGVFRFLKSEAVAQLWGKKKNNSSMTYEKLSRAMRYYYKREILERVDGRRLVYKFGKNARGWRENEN
Method in brief: as §1

[7] = molecular target: SPI1 (Homo sapiens, UniProt P17947 1-270); settings: protein: recombinant; tags: N-terminal GST; dsDNA, one strand shown
Method in brief: as §1

[8] = molecular target: SPIB (Homo sapiens, UniProt Q01892 1-262); settings: protein: recombinant; tags: N-terminal GST; dsDNA, one strand shown
Method in brief: as §1

[9] = molecular target: T6, ELK3 (Homo sapiens, UniProt P41970 1-407); settings: protein: recombinant; tags: N-terminal GST; dsDNA, one strand shown
T6 sequence: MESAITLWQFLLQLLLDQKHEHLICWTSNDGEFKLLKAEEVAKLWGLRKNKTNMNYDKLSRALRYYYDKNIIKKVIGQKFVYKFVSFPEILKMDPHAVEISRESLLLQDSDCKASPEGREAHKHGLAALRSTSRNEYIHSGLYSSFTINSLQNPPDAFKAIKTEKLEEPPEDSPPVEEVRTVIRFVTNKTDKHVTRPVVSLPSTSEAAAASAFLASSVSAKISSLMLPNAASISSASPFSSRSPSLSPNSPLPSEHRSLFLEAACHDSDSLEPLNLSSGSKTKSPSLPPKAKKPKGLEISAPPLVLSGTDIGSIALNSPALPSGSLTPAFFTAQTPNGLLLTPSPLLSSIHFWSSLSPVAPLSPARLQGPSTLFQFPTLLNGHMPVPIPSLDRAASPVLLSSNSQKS
Method in brief: as §1

[10] = molecular target: T7, FEV (Homo sapiens, UniProt Q99581 1-238); settings: protein: recombinant; tags: N-terminal GST; dsDNA, one strand shown
T7 sequence: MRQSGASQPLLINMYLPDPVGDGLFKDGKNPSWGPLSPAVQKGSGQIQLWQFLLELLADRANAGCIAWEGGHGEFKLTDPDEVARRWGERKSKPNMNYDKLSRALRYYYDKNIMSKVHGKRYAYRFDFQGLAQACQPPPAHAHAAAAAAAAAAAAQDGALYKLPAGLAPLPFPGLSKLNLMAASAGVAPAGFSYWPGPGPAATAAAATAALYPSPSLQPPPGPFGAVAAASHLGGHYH
Method in brief: as §1

[11] = molecular target: ETV5 (Homo sapiens, UniProt P41161 1-510); settings: protein: recombinant; tags: N-terminal GST; dsDNA, one strand shown
Method in brief: as §1

[12] = molecular target: HSF1 (Homo sapiens, UniProt Q00613 1-529); settings: protein: recombinant; tags: N-terminal GST; chain copies: 3; dsDNA, one strand shown
Method in brief: as §1

[13] = molecular target: T8, SPIC (Homo sapiens, UniProt Q8N5J4 1-248); settings: protein: recombinant; tags: N-terminal GST; dsDNA, one strand shown
T8 sequence: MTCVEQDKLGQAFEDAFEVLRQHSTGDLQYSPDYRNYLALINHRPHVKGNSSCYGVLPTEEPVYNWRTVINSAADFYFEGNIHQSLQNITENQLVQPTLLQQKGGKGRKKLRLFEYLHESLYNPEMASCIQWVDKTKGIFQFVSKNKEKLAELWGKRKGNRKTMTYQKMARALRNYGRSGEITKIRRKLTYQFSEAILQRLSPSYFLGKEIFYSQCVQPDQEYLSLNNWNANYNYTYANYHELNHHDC
Method in brief: as §1

[14] = molecular target: ELF4 (Homo sapiens, UniProt Q99607 1-663); settings: protein: recombinant; tags: N-terminal GST; dsDNA, one strand shown
Method in brief: as §1

[15] = molecular target: T9, ELK4 (Homo sapiens, UniProt P28324-2 1-405); settings: protein: recombinant; tags: N-terminal GST; dsDNA, one strand shown
T9 sequence: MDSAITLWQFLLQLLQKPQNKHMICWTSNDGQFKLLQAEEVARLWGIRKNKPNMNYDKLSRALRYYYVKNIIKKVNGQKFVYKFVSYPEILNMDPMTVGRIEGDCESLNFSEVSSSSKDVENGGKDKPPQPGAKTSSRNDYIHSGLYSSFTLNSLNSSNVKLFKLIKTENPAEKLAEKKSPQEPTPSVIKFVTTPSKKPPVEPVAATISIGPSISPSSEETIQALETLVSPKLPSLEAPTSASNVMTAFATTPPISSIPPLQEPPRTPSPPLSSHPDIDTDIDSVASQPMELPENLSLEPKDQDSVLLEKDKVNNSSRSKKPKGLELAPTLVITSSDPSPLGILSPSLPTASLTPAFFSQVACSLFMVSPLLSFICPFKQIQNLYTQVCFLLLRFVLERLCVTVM
Method in brief: as §1

[16] = molecular target: T10, ETV2 (Homo sapiens, UniProt O00321 1-342); settings: protein: recombinant; tags: N-terminal GST; dsDNA, one strand shown
T10 sequence: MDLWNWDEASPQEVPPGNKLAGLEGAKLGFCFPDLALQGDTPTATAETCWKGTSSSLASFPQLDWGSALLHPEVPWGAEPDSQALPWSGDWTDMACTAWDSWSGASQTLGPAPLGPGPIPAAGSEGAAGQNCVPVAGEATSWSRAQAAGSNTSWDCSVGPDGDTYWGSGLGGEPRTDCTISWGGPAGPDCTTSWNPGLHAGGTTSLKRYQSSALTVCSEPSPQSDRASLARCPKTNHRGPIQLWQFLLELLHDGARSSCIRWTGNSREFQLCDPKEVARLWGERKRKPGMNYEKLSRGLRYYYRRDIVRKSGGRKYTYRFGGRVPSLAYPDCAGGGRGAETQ
Method in brief: as §1

[17] = molecular target: T11, ELF3 (Homo sapiens, UniProt P78545 1-371); settings: protein: recombinant; tags: N-terminal GST; dsDNA, one strand shown
T11 sequence: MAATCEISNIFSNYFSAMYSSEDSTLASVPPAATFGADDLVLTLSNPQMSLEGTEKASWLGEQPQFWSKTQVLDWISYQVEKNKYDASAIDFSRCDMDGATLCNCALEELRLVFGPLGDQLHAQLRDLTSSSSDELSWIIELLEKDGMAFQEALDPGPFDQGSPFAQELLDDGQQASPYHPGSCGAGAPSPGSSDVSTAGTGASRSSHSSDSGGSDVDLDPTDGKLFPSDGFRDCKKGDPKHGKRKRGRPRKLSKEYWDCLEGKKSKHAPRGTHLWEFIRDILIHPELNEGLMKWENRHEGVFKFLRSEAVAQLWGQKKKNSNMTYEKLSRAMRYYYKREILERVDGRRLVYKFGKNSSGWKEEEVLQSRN
Method in brief: as §1

[18] = molecular target: CRX (Homo sapiens, UniProt O43186 1-299); settings: protein: recombinant; tags: N-terminal GST; dsDNA, one strand shown
Method in brief: as §1

[19] = molecular target: ETV1 (Homo sapiens, UniProt P50549 1-477); settings: protein: recombinant; tags: N-terminal GST; dsDNA, one strand shown
Method in brief: as §1

ETV1, sequence (P50549 whole entry): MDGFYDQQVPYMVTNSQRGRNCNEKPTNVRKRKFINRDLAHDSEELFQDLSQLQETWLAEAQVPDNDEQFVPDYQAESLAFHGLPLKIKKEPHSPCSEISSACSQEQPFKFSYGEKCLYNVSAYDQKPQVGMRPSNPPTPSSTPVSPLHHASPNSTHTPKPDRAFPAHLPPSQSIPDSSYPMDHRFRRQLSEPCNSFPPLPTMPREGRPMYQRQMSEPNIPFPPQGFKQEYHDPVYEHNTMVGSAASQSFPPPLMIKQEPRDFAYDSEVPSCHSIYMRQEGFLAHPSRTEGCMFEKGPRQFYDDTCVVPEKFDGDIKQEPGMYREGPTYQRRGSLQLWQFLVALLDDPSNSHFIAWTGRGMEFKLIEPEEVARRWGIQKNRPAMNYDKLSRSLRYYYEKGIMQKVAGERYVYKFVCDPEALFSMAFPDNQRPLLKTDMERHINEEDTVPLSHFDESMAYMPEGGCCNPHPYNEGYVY
ELF4, sequence (Q99607 whole entry): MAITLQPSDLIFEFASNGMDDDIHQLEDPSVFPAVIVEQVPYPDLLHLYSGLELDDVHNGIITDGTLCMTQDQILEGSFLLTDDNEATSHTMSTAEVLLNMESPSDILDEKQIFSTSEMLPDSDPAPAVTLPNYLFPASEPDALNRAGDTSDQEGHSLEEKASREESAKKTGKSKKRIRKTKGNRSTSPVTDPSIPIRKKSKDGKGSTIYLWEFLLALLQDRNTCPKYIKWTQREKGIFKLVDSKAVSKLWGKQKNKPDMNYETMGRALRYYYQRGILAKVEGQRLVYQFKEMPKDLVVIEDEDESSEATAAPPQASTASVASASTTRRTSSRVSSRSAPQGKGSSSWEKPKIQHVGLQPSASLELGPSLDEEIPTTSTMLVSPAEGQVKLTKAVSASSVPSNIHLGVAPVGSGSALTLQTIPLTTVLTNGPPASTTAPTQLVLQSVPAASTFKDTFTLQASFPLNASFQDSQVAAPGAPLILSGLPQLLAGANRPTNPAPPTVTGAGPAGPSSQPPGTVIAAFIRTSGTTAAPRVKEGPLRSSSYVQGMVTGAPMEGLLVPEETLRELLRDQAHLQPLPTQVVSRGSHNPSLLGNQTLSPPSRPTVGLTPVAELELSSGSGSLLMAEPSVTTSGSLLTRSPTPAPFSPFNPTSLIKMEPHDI
SPIB, sequence (Q01892 whole entry): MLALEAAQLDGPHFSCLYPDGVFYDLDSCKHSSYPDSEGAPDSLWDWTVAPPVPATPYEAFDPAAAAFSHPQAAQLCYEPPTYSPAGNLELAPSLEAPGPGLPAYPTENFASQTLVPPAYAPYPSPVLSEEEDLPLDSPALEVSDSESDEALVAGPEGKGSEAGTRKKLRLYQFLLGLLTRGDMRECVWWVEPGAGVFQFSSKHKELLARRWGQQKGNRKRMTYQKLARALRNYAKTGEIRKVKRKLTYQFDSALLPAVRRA
ELF1, sequence (P32519 whole entry): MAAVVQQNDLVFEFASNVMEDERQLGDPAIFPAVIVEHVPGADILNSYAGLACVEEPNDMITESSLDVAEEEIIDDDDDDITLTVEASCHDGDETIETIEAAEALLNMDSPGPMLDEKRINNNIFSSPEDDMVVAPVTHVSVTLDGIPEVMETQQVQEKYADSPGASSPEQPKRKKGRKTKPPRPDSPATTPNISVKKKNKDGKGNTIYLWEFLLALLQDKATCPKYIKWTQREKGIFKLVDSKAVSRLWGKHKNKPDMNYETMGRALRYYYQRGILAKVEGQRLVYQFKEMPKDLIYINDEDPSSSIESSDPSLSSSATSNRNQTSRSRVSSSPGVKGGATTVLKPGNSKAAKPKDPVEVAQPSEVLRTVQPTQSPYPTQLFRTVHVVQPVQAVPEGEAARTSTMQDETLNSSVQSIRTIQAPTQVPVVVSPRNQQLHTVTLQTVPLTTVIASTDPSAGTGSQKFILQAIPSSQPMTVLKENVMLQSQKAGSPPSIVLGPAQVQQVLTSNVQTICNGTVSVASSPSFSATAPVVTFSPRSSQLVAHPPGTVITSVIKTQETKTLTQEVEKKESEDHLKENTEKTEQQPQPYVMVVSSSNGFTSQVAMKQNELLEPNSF
HSF1, sequence (Q00613 whole entry): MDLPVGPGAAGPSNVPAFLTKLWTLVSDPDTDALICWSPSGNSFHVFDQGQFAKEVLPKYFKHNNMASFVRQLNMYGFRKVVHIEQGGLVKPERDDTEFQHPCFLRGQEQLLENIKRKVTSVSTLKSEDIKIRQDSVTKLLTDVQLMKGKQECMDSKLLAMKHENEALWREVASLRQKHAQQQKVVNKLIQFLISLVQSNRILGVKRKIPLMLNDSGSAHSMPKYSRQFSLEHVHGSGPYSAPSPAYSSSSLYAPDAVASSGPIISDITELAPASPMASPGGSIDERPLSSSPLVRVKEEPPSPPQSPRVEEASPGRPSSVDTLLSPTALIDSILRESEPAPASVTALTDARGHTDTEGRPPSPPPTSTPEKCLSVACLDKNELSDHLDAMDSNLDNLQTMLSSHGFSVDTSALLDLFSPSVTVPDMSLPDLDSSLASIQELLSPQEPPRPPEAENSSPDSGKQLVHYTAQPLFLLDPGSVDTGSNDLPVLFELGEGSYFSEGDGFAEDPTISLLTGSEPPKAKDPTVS
CRX, sequence (O43186 whole entry): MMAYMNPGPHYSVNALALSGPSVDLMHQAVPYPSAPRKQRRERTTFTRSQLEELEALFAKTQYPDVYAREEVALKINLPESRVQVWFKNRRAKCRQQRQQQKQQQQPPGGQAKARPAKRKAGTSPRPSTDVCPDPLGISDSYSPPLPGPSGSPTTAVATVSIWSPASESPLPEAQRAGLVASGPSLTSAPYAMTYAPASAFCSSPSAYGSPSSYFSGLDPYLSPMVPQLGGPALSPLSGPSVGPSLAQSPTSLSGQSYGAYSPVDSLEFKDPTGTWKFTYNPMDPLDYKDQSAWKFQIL
ETV5, sequence (P41161 whole entry): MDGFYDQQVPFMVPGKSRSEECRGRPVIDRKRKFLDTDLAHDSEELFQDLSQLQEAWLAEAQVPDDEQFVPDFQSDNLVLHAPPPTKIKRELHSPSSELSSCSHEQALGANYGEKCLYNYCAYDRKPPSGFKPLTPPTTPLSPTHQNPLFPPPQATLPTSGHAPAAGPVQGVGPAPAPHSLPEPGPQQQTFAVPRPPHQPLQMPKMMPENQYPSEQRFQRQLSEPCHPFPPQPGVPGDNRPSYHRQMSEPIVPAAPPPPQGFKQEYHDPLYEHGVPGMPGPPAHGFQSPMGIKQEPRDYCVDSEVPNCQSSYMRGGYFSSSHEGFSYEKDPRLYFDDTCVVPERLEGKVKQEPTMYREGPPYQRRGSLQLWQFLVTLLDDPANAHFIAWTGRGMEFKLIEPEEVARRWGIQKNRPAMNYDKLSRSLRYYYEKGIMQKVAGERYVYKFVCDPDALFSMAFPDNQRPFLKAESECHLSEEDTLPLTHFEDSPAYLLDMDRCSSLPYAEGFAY

Q: Which results are given for CCTAGC?
A: binding signal [1]: 1.18 fold enrichment (6-mer frequency, TF over GST control); binding signal [2]: 1.1 fold enrichment (6-mer frequency, TF over GST control); binding signal [3]: 1.31 fold enrichment (6-mer frequency, TF over GST control); binding signal [4]: 1.14 fold enrichment (6-mer frequency, TF over GST control); binding signal [5]: 1.24 fold enrichment (6-mer frequency, TF over GST control); binding signal [6]: 1.2 fold enrichment (6-mer frequency, TF over GST control); binding signal [7]: 1.04 fold enrichment (6-mer frequency, TF over GST control); binding signal [8]: 1.26 fold enrichment (6-mer frequency, TF over GST control); binding signal [9]: 1.22 fold enrichment (6-mer frequency, TF over GST control); binding signal [10]: 1.18 fold enrichment (6-mer frequency, TF over GST control); binding signal [11]: 1.15 fold enrichment (6-mer frequency, TF over GST control); binding signal [12]: 1.17 fold enrichment (6-mer frequency, TF over GST control); binding signal [13]: 1.17 fold enrichment (6-mer frequency, TF over GST control); binding signal [14]: 1.16 fold enrichment (6-mer frequency, TF over GST control); binding signal [15]: 1.13 fold enrichment (6-mer frequency, TF over GST control); binding signal [16]: 1.13 fold enrichment (6-mer frequency, TF over GST control); binding signal [17]: 1.12 fold enrichment (6-mer frequency, TF over GST control); binding signal [18]: 1.02 fold enrichment (6-mer frequency, TF over GST control); binding signal [19]: 1.13 fold enrichment (6-mer frequency, TF over GST control)
